# Laboratory results taken from the supplement of paper PMC8728848.
# Many of the other results were omitted from the sample, so the strongest signals are more common in it than they were.
# B1: NKp30 (Homo sapiens), O14931 (protein)
# chain: LWVSQPPEIRTLEGSSAFLPCSFNASQGRLAIGSVTWFRDEVVPGKEVRNGTPEFRGRLAPLASSRFLHDHQAELHIRDVRGHDASIYVCRVEVLGLGVGTGNGTRLVVEKEHPQLG
# B2: Glycodelin A (Homo sapiens), P09466 (protein)
# chain: MLCLLLTLGVALVCGVPAMDIPQTKQDLELPKLAGTWHSMAMATNNISLMATLKAPLRVHITSLLPTPEDNLEIVLHRWENNSCVEKKVLGEKTENPKKFKINYTVANEATLLDTDYDNFLFLCLQDTTTPIQSMMCQYLARVLVEDDEIMQGFIRAFRPLPRHLWYLLDLKQMEEPCRF
# B3: KCR (Mus musculus), P70194 (protein)
# chain: MKEAELNRDMARYCTDNQCVSLQPQGLGPKSAALMAPRTLRHVQVILALMVVTVIFSLLALFVVASQPWRPEWNKEPPSLLLRGSNNSGHDNHSQFVRETEMQVAIQRLRDYEENSSSCHKEVQILKYQMDNVSSLVQLLGSHLEDVNADILQTKDVLKESGALALETQALRSSLEVASADIHSLRGDLEKANAMTSQTRGLLKSSTENTSAELHVLGRGLEEAQSEIQALRGSLQSANDLSSQTQGFLQHSMDNISAQIQTVRDGMERAGEKMNSLKKELETLTAQTQKANGHLEQTDAQIQGLKAELKSTSSLNSRIEVVNGQMKDASRELQTLRRDLSDVSALKSNVQMLQSNLQRAKTEMQTLKADLQATKALTAKIQGEQNRLGALQEAVAAQKQEQKTQNQVLQLIAQNWKYFNGNFYYFSRDKKPWREAEKFCTSQGAHLASVTSQEEQAFLVQTTSSGDHWIGLTDQGTEGIWRWVDGTPFNNAQSKGFWGKNQPDNWRHRNGEREDCVHVRQQWNDMACGSSYPWVCKKSTGWSAARVG
# Assays:
# Experiment in all cases: glycan array binding signal (z-score within array); higher = stronger binding
# Details in all cases: glycan notation: IUPAC condensed, linker removed
# [1] = molecular target: Fuc(a1-2)Gal(b1-3)GalNAc
# In short: (§1)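 Glycan array data came from 3228 arrays in the Consortium for Functional Glycomics database, and only arrays with an available protein sequence were kept. Glycan names were put into IUPAC-condensed notation, and columns mapping to the same glycan were averaged. The binding signal is a within-array Z-score, averaged across arrays of one protein sequence run at different concentrations or buffers and across linkers. A negative Z-score can be read as non-binding.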
# [2] = molecular target: Fuc(a1-2)Gal6S(b1-4)Glc6S
# In short: as §1
# [3] = molecular target: Fuc(a1-3)[Gal3S(b1-4)]Glc
# In short: as §1
# [4] = molecular target: Fuc(a1-3)[Gal3S(b1-4)]Glc6S
# In short: as §1
# [5] = molecular target: Fuc(a1-3)[Gal3S(b1-4)]GlcNAc6S
# In short: as §1
# [6] = molecular target: Gal(b1-3)Gal
# In short: as §1
# [7] = molecular target: Gal(b1-3)GalNAc
# In short: as §1
# [8] = molecular target: Gal(b1-3)GalNAc(b1-3)Gal(b1-4)Glc
# In short: as §1
# [9] = molecular target: Gal3S(b1-4)Glc6S
# In short: as §1
# [10] = molecular target: Gal3S(b1-4)GlcNAc6S
# In short: as §1
# [11] = molecular target: Gal3S6S(b1-4)GlcNAc6S
# In short: as §1
# [12] = molecular target: Gal4S6S(b1-4)GlcNAc
# In short: as §1
# [13] = molecular target: Gal6S(b1-4)Glc6S
# In short: as §1
# [14] = molecular target: Glc(a1-4)Glc
# In short: as §1
# [15] = molecular target: Glc(a1-6)Glc(a1-6)Glc
# In short: as §1
# [16] = molecular target: GlcNAc(a1-6)Gal(b1-4)GlcNAc
# In short: as §1
# [17] = molecular target: Neu5Ac(a2-3)Gal(b1-3)[Neu5Ac(a2-3)Gal(b1-4)]GlcNAc
# In short: as §1
# [18] = molecular target: Neu5Ac(a2-3)Gal(b1-3)[Neu5Ac(a2-6)]GalNAc
# In short: as §1
# [19] = molecular target: Neu5Ac(a2-3)[GalNAc(b1-4)]Gal(b1-4)GlcNAc
# In short: as §1
# [20] = molecular target: Neu5Ac(a2-6)Gal(b1-4)GlcNAc(b1-3)Gal(b1-4)[Fuc(a1-3)]GlcNAc(b1-3)Gal(b1-4)[Fuc(a1-3)]GlcNAc
# In short: as §1
# [21] = molecular target: Neu5Ac(a2-8)Neu5Ac(a2-3)[GalNAc(b1-4)]Gal(b1-4)Glc
# In short: as §1
# [22] = molecular target: Fuc(a1-2)Gal(b1-3)GalNAc(b1-3)Gal
# In short: as §1
# [23] = molecular target: Fuc(a1-2)Gal(b1-3)GalNAc(b1-3)Gal(a1-4)Gal(b1-4)Glc
# In short: as §1
# [24] = molecular target: Fuc(a1-2)Gal(b1-3)GlcNAc
# In short: as §1
# [25] = molecular target: Fuc(a1-2)[GalNAc(a1-3)]Gal(b1-4)[Fuc(a1-3)]GlcNAc
# In short: as §1
# [26] = molecular target: Gal(a1-3)Gal(b1-3)GlcNAc
# In short: as §1
# [27] = molecular target: Gal(b1-3)GalNAc(b1-3)Gal(a1-4)Gal(b1-4)Glc
# In short: as §1
# [28] = molecular target: Gal(b1-3)[Fuc(a1-4)]GlcNAc
# In short: as §1
# [29] = molecular target: Gal(b1-3)[Fuc(a1-4)]GlcNAc(b1-3)Gal(b1-4)GlcNAc
# In short: as §1
# [30] = molecular target: Gal(b1-4)GlcNAc(b1-3)GalNAc
# In short: as §1
# [31] = molecular target: Gal3S(b1-3)[Fuc(a1-4)]GlcNAc
# In short: as §1
# [32] = molecular target: GalNAc(a1-3)Gal
# In short: as §1
# [33] = molecular target: GlcNAc(b1-3)[GlcNAc(b1-6)]GalNAc
# In short: as §1
# [34] = molecular target: GlcNAc(b1-4)GlcNAc
# In short: as §1
# [35] = molecular target: GlcNAc(b1-6)Gal(b1-4)GlcNAc
# In short: as §1
# [36] = molecular target: Man(a1-2)Man(a1-2)Man(a1-6)[Man(a1-3)]Man
# In short: as §1
# [37] = molecular target: Man(a1-2)Man(a1-3)[Man(a1-2)Man(a1-6)]Man
# In short: as §1
# [38] = molecular target: Man(a1-2)Man(a1-6)[Man(a1-3)]Man(a1-6)[Man(a1-2)Man(a1-2)Man(a1-3)]Man
# In short: as §1
# [39] = molecular target: Neu5Ac(a2-3)Gal(b1-3)GalNAc(b1-4)[Neu5Ac(a2-3)]Gal(b1-4)Glc
# In short: as §1
# [40] = molecular target: Neu5Ac(a2-3)Gal(b1-4)GlcNAc(b1-3)Gal(b1-3)GlcNAc
# In short: as §1
# [41] = molecular target: Neu5Ac(a2-3)Gal6S(b1-4)[Fuc(a1-3)]GlcNAc
# In short: as §1
# [42] = molecular target: Neu5Ac(a2-6)Gal(b1-4)GlcNAc(b1-2)Man(a1-3)[GlcNAc(b1-2)Man(b1-4)GlcNAc(b1-2)Man(a1-6)]Man(b1-4)GlcNAc(b1-4)GlcNAc
# In short: as §1
# [43] = molecular target: Neu5Ac(a2-6)GalNAc
# In short: as §1
# [44] = molecular target: Neu5Ac(a2-8)Neu5Ac(a2-8)Neu5Ac(a2-8)Neu5Ac(a2-3)[GalNAc(b1-4)]Gal(b1-4)Glc
# In short: as §1
# [45] = molecular target: Neu5Ac(b2-6)GalNAc
# In short: as §1
# [46] = molecular target: Fuc(a1-2)Gal(b1-3)GalNAc(b1-4)[Neu5Ac(a2-3)]Gal(b1-4)Glc
# In short: as §1
# [47] = molecular target: Fuc(a1-2)Gal(b1-4)GlcNAc(b1-3)Gal(b1-4)GlcNAc
# In short: as §1
# [48] = molecular target: Fuc(a1-2)Gal6S(b1-4)GlcNAc
# In short: as §1
# [49] = molecular target: Fuc(a1-3)[Gal(b1-4)]GlcNAc(b1-4)Gal(b1-4)[Fuc(a1-3)]GlcNAc(b1-4)Gal(b1-4)[Fuc(a1-3)]GlcNAc
# In short: as §1
# [50] = molecular target: Fuc(a1-3)[Gal(b1-4)]GlcNAc6S
# In short: as §1
# [51] = molecular target: Fuc(a1-3)[GalNAc(b1-4)]Gal(b1-4)GlcNAc
# In short: as §1
# [52] = molecular target: Gal(a1-3)Gal(b1-4)[Fuc(a1-3)]GalNAc
# In short: as §1
# [53] = molecular target: Gal6S(b1-4)GlcNAc
# In short: as §1
# [54] = molecular target: Glc(b1-6)Glc
# In short: as §1
# [55] = molecular target: GlcNAc(b1-3)Gal(b1-4)GlcNAc(b1-3)Gal(b1-4)GlcNAc
# In short: as §1
# [56] = molecular target: GlcNAc(b1-3)[GlcNAc(b1-6)]GlcNAc
# In short: as §1
# [57] = molecular target: GlcNAc(b1-4)Gal(b1-4)GlcNAc
# In short: as §1
# [58] = molecular target: GlcNAc(b1-4)[GlcNAc(b1-6)]GalNAc
# In short: as §1
# [59] = molecular target: Kdn(a2-3)Gal(b1-4)GlcNAc
# In short: as §1
# [60] = molecular target: Man(a1-2)Man(a1-2)Man(a1-3)[Man(a1-2)Man(a1-6)[Man(a1-3)]Man(a1-6)]Man(b1-4)GlcNAc(b1-4)GlcNAc
# In short: as §1
# [61] = molecular target: Neu5Ac(a2-3)Gal(b1-3)GlcNAc
# In short: as §1
# [62] = molecular target: Neu5Ac(a2-3)Gal(b1-4)[Fuc(a1-3)]GlcNAc(b1-3)Gal(b1-4)GlcNAc
# In short: as §1
# [63] = molecular target: Neu5Ac(a2-8)Neu5Ac(a2-8)Neu5Ac(a2-3)[GalNAc(b1-4)]Gal(b1-4)Glc
# In short: as §1
# [64] = molecular target: Neu5Gc(a2-3)Gal(b1-4)GlcNAc
# In short: as §1
binder,measurement,setting,value
B1,glycan array binding signal (z-score),[1],-0.862
same,glycan array binding signal (z-score),[2],2.23
same,glycan array binding signal (z-score),[3],0.441
same,glycan array binding signal (z-score),[4],0.61
same,glycan array binding signal (z-score),[5],0.561
same,glycan array binding signal (z-score),[6],-0.378
same,glycan array binding signal (z-score),[7],-0.24
same,glycan array binding signal (z-score),[8],-0.43
same,glycan array binding signal (z-score),[9],2.3
same,glycan array binding signal (z-score),[10],2.56
same,glycan array binding signal (z-score),[11],2.38
same,glycan array binding signal (z-score),[12],2.56
same,glycan array binding signal (z-score),[13],2.44
same,glycan array binding signal (z-score),[14],-0.398
same,glycan array binding signal (z-score),[15],-0.195
same,glycan array binding signal (z-score),[16],-0.667
same,glycan array binding signal (z-score),[17],0.776
same,glycan array binding signal (z-score),[18],-0.06
same,glycan array binding signal (z-score),[19],-0.354
same,glycan array binding signal (z-score),[20],-0.472
same,glycan array binding signal (z-score),[21],-0.18
B2,glycan array binding signal (z-score),[1],-0.421
same,glycan array binding signal (z-score),[22],-0.414
same,glycan array binding signal (z-score),[23],-0.485
same,glycan array binding signal (z-score),[24],-0.318
same,glycan array binding signal (z-score),[25],-0.439
same,glycan array binding signal (z-score),[26],4.32
same,glycan array binding signal (z-score),[27],-0.473
same,glycan array binding signal (z-score),[28],0.183
same,glycan array binding signal (z-score),[29],1.52
same,glycan array binding signal (z-score),[30],-0.373
same,glycan array binding signal (z-score),[31],3.69
same,glycan array binding signal (z-score),[32],-0.099
same,glycan array binding signal (z-score),[33],-0.397
same,glycan array binding signal (z-score),[34],-0.002
same,glycan array binding signal (z-score),[35],-0.5
same,glycan array binding signal (z-score),[36],-0.508
same,glycan array binding signal (z-score),[37],-0.43
same,glycan array binding signal (z-score),[38],-0.427
same,glycan array binding signal (z-score),[39],-0.406
same,glycan array binding signal (z-score),[40],-0.449
same,glycan array binding signal (z-score),[41],-0.448
same,glycan array binding signal (z-score),[42],2.02
same,glycan array binding signal (z-score),[43],4.31
same,glycan array binding signal (z-score),[44],4.64
same,glycan array binding signal (z-score),[45],3.68
B3,glycan array binding signal (z-score),[1],-0.72
same,glycan array binding signal (z-score),[46],-0.426
same,glycan array binding signal (z-score),[47],-0.635
same,glycan array binding signal (z-score),[48],0.367
same,glycan array binding signal (z-score),[49],4.39
same,glycan array binding signal (z-score),[50],3.94
same,glycan array binding signal (z-score),[51],3.06
same,glycan array binding signal (z-score),[52],0.117
same,glycan array binding signal (z-score),[10],0.95
same,glycan array binding signal (z-score),[13],2.48
same,glycan array binding signal (z-score),[53],0.769
same,glycan array binding signal (z-score),[54],-0.566
same,glycan array binding signal (z-score),[16],2.47
same,glycan array binding signal (z-score),[55],-0.465
same,glycan array binding signal (z-score),[56],-0.721
same,glycan array binding signal (z-score),[57],-0.82
same,glycan array binding signal (z-score),[58],-0.917
same,glycan array binding signal (z-score),[59],-0.623
same,glycan array binding signal (z-score),[60],-0.336
same,glycan array binding signal (z-score),[61],-0.592
same,glycan array binding signal (z-score),[62],0.119
same,glycan array binding signal (z-score),[63],0.254
same,glycan array binding signal (z-score),[64],-0.288
